For one assay, the system named is LTK. The following applies: concentration: 1 μM, replicates: in singlicate, n = 1.
The next assay deals with LYN. The following applies: concentration: 1 μM, replicates: in singlicate; n = 1.
Another assay deals with T1, LZK.
T1 construct: gene MAP3K13
The following applies: concentration: 1 μM, replicates: in singlicate, n = 1.

Another assay deals with MAK. Conditions: concentration: 1 μM, replicates: in singlicate; n = 1.
For the next assay, the system named is MAP3K15. The following applies: concentration: 1 μM, replicates: in singlicate, n = 1.
For the next assay, the system named is MAP3K1. Conditions: concentration: 1 μM, replicates: in singlicate, n = 1.
Another assay relates to MAP3K2. The following applies: concentration: 1 μM, replicates: in singlicate, n = 1.
A further assay relates to MAP3K3. Conditions: concentration: 1 μM, replicates: in singlicate, n = 1.
Another assay relates to MAP3K4. Conditions: concentration: 1 μM, replicates: in singlicate, n = 1.
For the next assay, the system named is MAP4K2. The following applies: concentration: 1 μM, replicates: in singlicate, n = 1.
For another assay, the system named is MAP4K3. Conditions: concentration: 1 μM, replicates: in singlicate, n = 1.
The subject of the next assay is MAP4K4. The following applies: concentration: 1 μM, replicates: in singlicate, n = 1.
In a further assay the test system is MAP4K5. Conditions: concentration: 1 μM, replicates: in singlicate, n = 1.
The test system of the next assay is MAPKAPK2. Conditions: concentration: 1 μM, replicates: in singlicate; n = 1.
The subject of another assay is MAPKAPK5. The following applies: concentration: 1 μM, replicates: in singlicate; n = 1.
For another assay, the system named is MARK1. The following applies: concentration: 1 μM, replicates: in singlicate, n = 1.
The test system of the next assay is MARK2. Conditions: concentration: 1 μM, replicates: in singlicate, n = 1.
The test system of the next assay is MARK3. Conditions: concentration: 1 μM, replicates: in singlicate, n = 1.
A further assay has as its system MARK4. Conditions: concentration: 1 μM, replicates: in singlicate, n = 1.
The subject of a further assay is MAST1. The following applies: concentration: 1 μM, replicates: in singlicate; n = 1.

“And” between values parts separate entries of the source, which are not always exact repeats. Equal entries are not always repeated. Where two headings read alike, the source gives them in different places.

The record followed here is publication PMC5540273 (PLoS ONE, 2017).
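Note: KINOMEscan kinase panel screen.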

On to `Nc1nccc(-c2c(-c3ccc(F)cc3)ncn2C2CCN(CC(F)(F)F)CC2)n1` [SB-236560], for which the “%Inh” value came to 100% in the assay on LTK; 13% in the assay on LYN; 7% with LZK; 29% with MAK; 0% with MAP3K15; 0% in the assay with MAP3K1. Besides, the “%Inh” value in the assay on MAP3K2, in the assay with MAP3K3, in the assay with MAP3K4, in the assay on MAP4K2, with MAP4K3 and with MAP4K4 was 0% throughout. For the same compound, the “%Inh” value with MAP4K5, in the assay on MAPKAPK2, in the assay on MAPKAPK5, in the assay with MARK1, in the assay with MARK2 and in the assay on MARK3 was 0% each time. Also, the “%Inh” value worked out at 4% in the assay with MARK4 and 40% with MAST1.

With `COc1cc2c(cc1OC[C@@H](O)CO)ncc1c3ccc(C#N)cc3[nH]c21`, the “%Inh” value stood at 0% in the assay with LTK; 0% with LYN; 8% in the assay on LZK; 0% with MAK; 42% in the assay on MAP3K15; 0% with MAP3K1. The “%Inh” value is 0% in the assay with MAP3K2; 6% in the assay with MAP3K3; 0% in the assay on MAP3K4; 17% in the assay on MAP4K2; 20% in the assay on MAP4K3; 27% in the assay with MAP4K4. For the same compound, the “%Inh” value in the assay with MAP4K5 was 3%; in the assay with MAPKAPK2, 0%; in the assay on MAPKAPK5, 0%; with MARK1 it was 0%; with MARK2 it was 10%; with MARK3 it was 0%. Also, the figures for the “%Inh” value in the assay on MARK4 and with MAST1 were 0% and 62%, respectively.

Consider `CC(C)(C)n1cnc2c(N)ncnc21` [SKF-97359], for which the “%Inh” value is 0% in the assay with LTK; 0% in the assay with LYN; 15% in the assay with LZK; 0% in the assay with MAK; 0% in the assay with MAP3K15; 0% in the assay with MAP3K1. Besides, the “%Inh” value in the assay with MAP3K2, in the assay with MAP3K3, with MAP3K4, in the assay on MAP4K2, with MAP4K3 and with MAP4K4 was 0% throughout. In addition, the “%Inh” value in the assay on MAP4K5 is 0%; in the assay on MAPKAPK2 it was 0%; with MAPKAPK5 it was 0%; in the assay with MARK1, 0%; in the assay with MARK2, 1%; with MARK3 it was 21%. Besides, the “%Inh” value stood at 3% with MARK4 and 58% with MAST1.

In the case of `COc1ccc(Nc2ncc(C#N)c(Nc3ccccc3C(N)=O)n2)cc1N1CCN(C)CC1.Cl` [GSK1558669], the “%Inh” value in the assay with LTK is given as 89%; in the assay with LYN it was 93.9%; with LZK it was 97.5%; in the assay on MAK, 66%; in the assay on MAP3K15 it was 73%; in the assay on MAP3K1 it was 38%. In addition, the “%Inh” value with MAP3K2 is 99.2%; with MAP3K3, 99.8%; in the assay with MAP3K4 it was 99.9%; with MAP4K2, 98.8%; in the assay on MAP4K3, 99.8%; with MAP4K4 it was 96.8%. Moreover, the “%Inh” value with MAP4K5 stood at 99.3%; in the assay on MAPKAPK2, 0%; in the assay with MAPKAPK5, 0%; with MARK1 it was 99.3%; in the assay with MARK2 it was 99.9%; in the assay on MARK3 it was 89%. The “%Inh” value in the assay with MARK4 turned out to be 98.7%; in the assay with MAST1 it was 91.8%.

On to `NCCNS(=O)(=O)c1ccc(-c2ccnc3[nH]ccc23)cc1` [GSK977617], for which the “%Inh” value in the assay on LTK (1 µM) was 37% and 0%; in the assay on LYN, 0%; in the assay on LZK (1 µM), 22% and 3%; in the assay with MAK, 0%; in the assay on MAP3K15 (1 µM), 4% and 0%; in the assay on MAP3K1 (1 µM), 8% and 11%. The “%Inh” value is 83% and 72% in the assay on MAP3K2 (1 µM); 63% and 56% in the assay with MAP3K3 (1 µM); 0% and 21% in the assay on MAP3K4 (1 µM); 47% and 38% in the assay on MAP4K2 (1 µM); 20% and 0% with MAP4K3 (1 µM); 43% and 25% in the assay with MAP4K4 (1 µM). Besides, the “%Inh” value with MAP4K5 (1 µM) is 8% and 0%; with MAPKAPK2 it was 0%; in the assay with MAPKAPK5, 0%; in the assay with MARK1 (1 µM), 18% and 0%; in the assay on MARK2 (1 µM) it was 53% and 40%; with MARK3 (1 µM), 25% and 4%. Besides, the “%Inh” value with MARK4 (1 µM) was 36% and 12%; in the assay with MAST1 it was 0%.

In the case of `Cc1cn2c(=O)cc(N3CCOCC3)nc2n1Cc1cccc(Cl)c1Cl` [GSK2334006], the “%Inh” value was 7% in the assay on LTK; 4% with LYN; 0% in the assay with LZK; 9% in the assay on MAK; 2% with MAP3K15; 18% in the assay with MAP3K1. For the same compound, the “%Inh” value with MAP3K2 came to 6%; with MAP3K3, 0%; in the assay on MAP3K4, 0%; in the assay with MAP4K2, 0%; in the assay with MAP4K3, 5%; in the assay on MAP4K4, 16%. The “%Inh” value worked out at 19% in the assay with MAP4K5; 28% in the assay with MAPKAPK2; 0% with MAPKAPK5; 0% in the assay with MARK1; 0% in the assay on MARK2; 2% in the assay with MARK3. The “%Inh” value in the assay on MARK4 and in the assay with MAST1 was 0% each time.

With `CC(C)Oc1ccc2c(-c3ccnc(Nc4ccc(N5CCN(C)CC5)cc4)n3)cnn2n1` [GW696155], the “%Inh” value in the assay with LTK amounted to 0%; in the assay on LYN, 34%; in the assay with LZK, 10%; with MAK it was 0%; in the assay with MAP3K15, 11%; in the assay with MAP3K1, 39%. For the same compound, the “%Inh” value came out at 83% with MAP3K2; 67% with MAP3K3; 74% with MAP3K4; 28% with MAP4K2; 52% with MAP4K3; 1% with MAP4K4. In addition, the “%Inh” value in the assay on MAP4K5 is 0%; in the assay with MAPKAPK2, 0%; with MAPKAPK5, 0%; in the assay on MARK1, 50%; with MARK2, 72%; in the assay on MARK3 it was 77%. Moreover, the “%Inh” value is 59% with MARK4 and 8% in the assay on MAST1.

Consider `COC(=O)Nc1nc2cc(Oc3ccc(NC(=O)Nc4cc(F)ccc4F)cc3)ccc2[nH]1.Cl` [GW701424], for which the “%Inh” value in the assay with LTK came to 0%; in the assay on LYN, 19%; in the assay on LZK it was 37%; with MAK it was 18%; with MAP3K15, 0%; in the assay with MAP3K1 it was 0%. The “%Inh” value with MAP3K2 is recorded as 2%; in the assay on MAP3K3, 0%; with MAP3K4, 0%; in the assay with MAP4K2, 0%; in the assay with MAP4K3, 0%; in the assay on MAP4K4, 0%. The “%Inh” value in the assay with MAP4K5 was determined as 0%; in the assay on MAPKAPK2, 13%; with MAPKAPK5 it was 0%; with MARK1 it was 0%; in the assay on MARK2, 0%; in the assay with MARK3, 3%. Also, the “%Inh” value is reported as 0% in the assay on MARK4 and 5% with MAST1.

`Cc1cccc(-c2nc(-c3ccc(S(C)(=O)=O)cc3)sc2-c2ccncc2)c1`: the “%Inh” value in the assay on LTK was 0%; in the assay on LYN it was 14%; in the assay on LZK, 8%; in the assay on MAK, 17%; in the assay on MAP3K15 it was 9%; in the assay with MAP3K1, 12%. Besides, the “%Inh” value with MAP3K2 turned out to be 10%; in the assay on MAP3K3, 9%; in the assay with MAP3K4, 0%; in the assay with MAP4K2, 0%; with MAP4K3, 0%; in the assay on MAP4K4, 30%. Besides, the “%Inh” value in the assay with MAP4K5 came out at 0%; with MAPKAPK2, 1%; in the assay on MAPKAPK5, 0%; with MARK1 it was 34%; in the assay on MARK2, 0%; in the assay with MARK3, 0%. The “%Inh” value in the assay on MARK4 and in the assay on MAST1 was 31% throughout.

Consider `CC(=O)Nc1ccc(COc2ccc(Nc3ccnc4cc(-c5ccccn5)ccc34)cc2)cc1.Cl` [GW440148], for which the “%Inh” value with LTK is 7%; in the assay on LYN it was 1%; in the assay on LZK, 3%; in the assay with MAK it was 43%; in the assay with MAP3K15, 2%; in the assay with MAP3K1 it was 11%. In addition, the “%Inh” value with MAP3K2, with MAP3K3, in the assay with MAP3K4, in the assay with MAP4K2, with MAP4K3 and in the assay on MAP4K4 was 0% throughout. The “%Inh” value was found to be 0% with MAP4K5; 0% in the assay on MAPKAPK2; 2% in the assay with MAPKAPK5; 0% in the assay with MARK1; 0% with MARK2; 8% in the assay on MARK3. Also, the “%Inh” value with MARK4 amounted to 0%; in the assay with MAST1, 16%.

Take `Cc1nnc(-c2ccc(C)c(-c3ccc(C(=O)Nc4ccc(NS(C)(=O)=O)cc4)cc3)c2)o1` [GW702865]: the “%Inh” value in the assay on LTK is 3%; in the assay on LYN it was 25%; in the assay with LZK it was 21%; in the assay on MAK it was 35%; with MAP3K15, 0%; in the assay with MAP3K1, 0%. Besides, the “%Inh” value was determined as 0% with MAP3K2; 0% in the assay on MAP3K3; 19% in the assay on MAP3K4; 0% in the assay on MAP4K2; 0% in the assay on MAP4K3; 0% in the assay on MAP4K4. In addition, the “%Inh” value was determined as 0% in the assay on MAP4K5; 11% in the assay on MAPKAPK2; 0% in the assay with MAPKAPK5; 0% in the assay on MARK1; 0% in the assay with MARK2; 0% in the assay with MARK3. Moreover, the “%Inh” value in the assay on MARK4 was 10%; in the assay with MAST1, 21%.
